Screens deposited in PubChem by Buhrlage Lab, Dana-Farber Cancer Institute and Novartis Institutes for BioMedical Research (Cambridge, Mass).
Only some compounds are listed: those with a hit (about 11% of all), similar ones and a draw of the others.
USP30 inh – human USP30 deubiquitinase inhibition | Q70CQ3 | 47,000 tested, 5.3% active | purified USP30, Ub-rhodamine cleavage fluorescence | inhibition, % at 25 µM
Target sequence (Q70CQ3 whole entry, looked up): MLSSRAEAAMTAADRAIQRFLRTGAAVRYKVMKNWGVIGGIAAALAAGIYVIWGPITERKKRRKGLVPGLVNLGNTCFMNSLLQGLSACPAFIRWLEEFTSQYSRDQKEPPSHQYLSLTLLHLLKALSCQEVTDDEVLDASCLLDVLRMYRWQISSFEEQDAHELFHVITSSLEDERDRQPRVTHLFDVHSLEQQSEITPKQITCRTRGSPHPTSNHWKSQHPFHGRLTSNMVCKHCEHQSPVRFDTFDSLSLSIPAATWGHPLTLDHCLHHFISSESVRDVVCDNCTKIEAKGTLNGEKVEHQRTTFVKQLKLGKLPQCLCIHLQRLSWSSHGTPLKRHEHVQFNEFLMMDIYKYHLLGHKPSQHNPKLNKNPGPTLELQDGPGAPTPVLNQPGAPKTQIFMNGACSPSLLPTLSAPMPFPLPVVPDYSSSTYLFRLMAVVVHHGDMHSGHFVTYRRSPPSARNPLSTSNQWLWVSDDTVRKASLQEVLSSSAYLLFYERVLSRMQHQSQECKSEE
OTUD3 inh – blocks human OTUD3 ubiquitin-rhodamine cleavage | AID 1645858 | inhibition, % at 25 µM | purified OTUD3, Ub-rhodamine fluorescence, 2 h | 47,000 tested, 0.7% active
USP28 inh – inhibitors of human USP28 deubiquitinase; purified USP28, Ub-rhodamine cleavage fluorescence, 30 min; 47,000 tested, 3% active; inhibition, % at 25 µM; Q96RU2
USP17 inh – blocks human USP17 ubiquitin-rhodamine cleavage; purified USP17, Ub-rhodamine cleavage fluorescence, 3 h; inhibition, % at 50 µM; 47,000 tested, 6.5% active; AID 1645855
Numbers stand for hits; . = inactive; / = not tested or not shown. No stated cut-off is given here; in the data, active means inhibition above about 30%; inactive means the rest.

SMILES	USP30 inh	OTUD3 inh	USP28 inh	USP17 inh
Cc1noc(C)c1-c1ccc(S(=O)(=O)Nc2ccc(C#N)cc2)cc1	.	.	.	.
Cc1csc2ncc(C(=O)N3CCN(c4ccccc4F)CC3)c(=O)n12	.	38	.	.
Cn1cc(S(=O)(=O)N2CCCCCC2)cc1C(=O)Nc1ccc(F)cc1	.	.	.	49.5
COc1ccccc1C1C2=C(CC(C)(C)CC2=O)Nc2ccccc2N1C(=O)c1ccccc1 (configuration not stated)	.	.	.	.
O=c1[nH]c2ccc(S(=O)(=O)Nc3ccc(O)c4ccccc34)cc2[nH]1	.	63	.	63
COC(=O)c1ccc(CNC(=O)c2cc3ccccc3oc2=O)cc1	/	.	/	62
CC(=O)Nc1ccc(NC(=O)c2sccc2Oc2ccc([N+](=O)[O-])cc2)cc1	.	.	.	.
Cc1nc(N2CCC(C(N)=O)CC2)c2oc3ccc(Cl)cc3c2n1	.	.	.	.
COc1ccc(NC(=O)c2ccc3[nH]c4c(c3c2)CC(C)CC4)cc1 (configuration not stated)	.	.	.	31.5
O=C(CNC(=O)c1cccc(F)c1)Nc1nc2ccccc2[nH]1	39	.	.	64
FC(F)(F)c1cnc(-n2nccc2-c2ccc(Sc3ccccc3)cc2)c(Cl)c1	.	.	.	.
O=C(COc1ccc(F)cc1)Nc1ccc2c(c1)CCC(=O)N2Cc1ccccc1	.	.	.	/
O=C(CSc1ccc(-c2ccncc2)nn1)Nc1ccc(Cl)cc1	.	.	.	32
Cc1ccc(C(=O)c2cn(CC(=O)Nc3ccccc3)c3ccc(C)cc3c2=O)cc1	.	.	.	53.0
COc1ccccc1OC(C)C(=O)NCc1csc(-c2ccccc2)n1 (configuration not stated)	.	.	.	.
COc1ccc(-c2c(C(=O)O)sc3c2NC(=O)CC3c2ccccc2)cc1 (configuration not stated)	.	.	.	.
COc1ccccc1OCC(=O)Nc1ccc2c(c1)CCC(=O)N2Cc1ccccc1	54	.	.	.
CN(C)CCCN(C(=O)c1ccco1)c1nc2ccc(F)cc2s1	.	.	.	.
CC(=O)N1CCOc2cc(S(=O)(=O)N3CCCC3c3cc(C)on3)ccc21 (configuration not stated)	.	.	.	.
COc1ccc(C2CC(=O)N(Cc3ccc(F)cc3)C(=O)C2)cc1OC	.	.	.	47
O=C(NCCc1ccccc1)c1cc(=O)nc2sc(N3CCCCCC3)nn12	.	.	.	.
COc1ccc(NC(=O)c2cc3c(CO)cnc(C)c3oc2=Nc2cccc(F)c2)c(OC)c1	33	.	.	.
O=C1CCOC[C@]2(CN(Cc3ccccc3N3CCCCC3)C[C@H]2c2cccnc2)N1	.	.	.	.
O=C(Nc1ccccc1F)NC1CCCc2ccccc21 (configuration not stated)	40	.	.	.
Clc1ccccc1-c1cnc2sc(NCCc3ccccn3)nn12	33	.	.	.
SMILES	USP30 inh	OTUD3 inh	USP28 inh	USP17 inh
CCNc1nc2c(c(=O)[nH]c(=O)n2C)n1CC(O)COc1ccc(C)c(C)c1 (configuration not stated)	.	.	.	.
CC(C)[C@H](NC(=O)[C@H](Cc1ccccc1)n1c(=O)[nH]c2ccccc2c1=O)C(=O)N1CCC(C(=O)O)CC1	.	.	.	.
O=C1N(Cc2cccnc2)CCN1c1ccc(F)c(Cl)c1	/	.	/	.
Clc1cccc(-n2cc(-c3ccccc3)c3c(NCc4ccccn4)ncnc32)c1	75	.	53	70
CCN(CC)c1ccc2nnc(CCC(=O)NCC3CCN(Cc4ccc(F)cc4)CC3)n2n1	.	.	.	.
CC(C)CCNc1nccn(-c2cccc(Cl)c2)c1=O	.	.	.	.
Cc1cc(-c2ccc(S(=O)(=O)NC3CC3)s2)on1	.	.	.	.
O=C(Nc1cccc(-c2ccc(N3CCOCC3)nn2)c1)c1cccc2ccccc12	.	.	.	.
COc1ccc(C(=O)CSc2ccc3nnc(CCNC(=O)c4ccc(OC)cc4)n3n2)cc1	42.5	.	.	58.8
Cc1cc2ncc3c(n2n1)CCN(c1ccc([N+](=O)[O-])cc1)C3	.	.	.	32.6
CC(C)NC(=O)C1CCN(c2ccc(SCC(=O)Nc3ccccc3Cl)nn2)CC1	34	.	.	.
Cc1cc(-c2cnc(N3CCSCC3)nc2[C@@H]2CCCO2)on1	33	.	.	.
O=C(Nc1ccc(Cl)cc1)c1nc(-n2cnnc2)ccc1Cl	.	.	.	36
COc1ccccc1C(=O)Nc1ccc2c(c1)NC(=O)C(C)O2 (configuration not stated)	.	.	.	.
CN1c2ccccc2-c2ccccc2C12C=Cc1cc([N+](=O)[O-])ccc1O2 (configuration not stated)	.	.	.	.
COC(=O)c1c(-c2c(Cl)cccc2Cl)noc1/C=C/Nc1ccc(C(=O)O)cc1	.	.	30.8	.
COCCn1cnc2c1c(=O)n(CC(=O)NCc1ccccc1OC)c(=O)n2Cc1ccccc1	45	.	.	31
O=C(Cc1cccc2ccccc12)Nc1ccc2c(c1)NC(=O)CO2	30	.	50	.
CC1CCCCN1CCNC(=O)c1cc2occc2c(Nc2ccc(F)cc2)n1 (configuration not stated)	.	.	.	.
COc1ccc(Cl)cc1-c1nc(-c2ccc(=O)[nH]c2)no1	.	.	.	.
CCCc1cc(C2CCCN2S(=O)(=O)c2ccc3c(c2)OCCN3C(C)=O)no1 (configuration not stated)	.	.	49	.
COc1cc(-n2c(=O)c3ccccc3n(Cc3cccc(F)c3)c2=O)cc(OC)c1OC	35	.	.	.
O=C1N(c2ccccc2)C2CS(=O)(=O)CC2N1c1ccc([N+](=O)[O-])cc1 (configuration not stated)	/	.	/	30
O=C(NC1CCCC1)c1cccc(NC(=O)c2nsc3ccccc23)c1	/	.	/	31.5
OCCN1CCN(C(c2ccc(F)cc2)c2sc3ncnn3c2O)CC1 (configuration not stated)	.	.	.	.
SMILES	USP30 inh	OTUD3 inh	USP28 inh	USP17 inh
CC(=O)Nc1cccc(NC(=O)CSc2ccc(-c3ccc4c(c3)OCO4)nn2)c1	33	.	.	.
Cc1nc2cc(NC(=O)C3CN(C(=O)c4cnccn4)C3)ccc2s1	.	.	53.8	.
COc1ccccc1-c1noc(-c2nnn(Cc3nc(-c4ccc(C)cc4)oc3C)c2C)n1	31.7	.	.	.
O=C(Nc1cccc(-c2ccc(N3CCOCC3)nn2)c1)c1ccccc1Br	39	.	.	41
O=C(Nc1ccc(CN2CCOCC2)cc1)c1cccc([N+](=O)[O-])c1	.	.	.	.
COc1cccc(NC(=O)N2CCn3cccc3C2c2ccccc2)c1OC (configuration not stated)	.	.	.	.
Cc1c(Cl)cccc1NC(=O)CN1c2ccccc2S(=O)(=O)c2ccccc21	/	.	/	.
CC(C)(C)c1cc(C(=O)N2CCCC(c3cnccn3)C2)n[nH]1 (configuration not stated)	.	.	.	.
Cn1nc(C2CCCN(C(=O)CC3CCCC3)C2)c2nccnc21 (configuration not stated)	.	.	.	.
COc1ccccc1NC(=O)CSc1nc2ccccc2n1S(=O)(=O)c1cc([N+](=O)[O-])ccc1C	.	.	.	.
O=C(Cn1c(=O)c2c(ncn2C2CCCC2)n(Cc2ccccc2)c1=O)NCC1CCCO1 (configuration not stated)	.	.	.	.
